Assay results published in PubChem BioAssay.
Values without a mark were called inactive. The rule behind the calls is not given here.

Target: Pantothenate synthetase (Mycobacterium tuberculosis (strain ATCC 25618 / H37Rv)) (UniProt P9WIL5)
Assay: Recombinant Mtb pantothenate synthetase (PanC) inhibitors, coupled enzyme, confirmatory (AID 375);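 note: 0% = full reaction with vehicle and 100% = no enzyme background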
Details: coupled enzyme assay; at 10 µM, hits give high values

Pantothenate synthetase (Mycobacterium tuberculosis (strain ATCC 25618 / H37Rv)), sequence (P9WIL5 whole entry, looked up): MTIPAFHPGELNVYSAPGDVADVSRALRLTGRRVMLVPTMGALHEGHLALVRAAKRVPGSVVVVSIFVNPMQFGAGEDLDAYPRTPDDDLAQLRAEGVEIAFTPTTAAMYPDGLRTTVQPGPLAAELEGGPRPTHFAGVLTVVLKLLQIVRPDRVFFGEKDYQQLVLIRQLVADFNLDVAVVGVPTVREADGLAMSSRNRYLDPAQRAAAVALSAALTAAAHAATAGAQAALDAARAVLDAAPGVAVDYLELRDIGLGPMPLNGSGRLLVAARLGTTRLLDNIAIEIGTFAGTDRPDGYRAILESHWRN

| Compound | inhibition |
| --- | --- |
| COc1ccc(C2/C(=C(/O)c3cnn(-c4ccccc4)c3C)C(=O)C(=O)N2CCN(C)C)cc1OC (configuration not stated) | 3% |
| COc1cccc(N2CCN(c3ncnc4c3[nH]c3ccc(F)cc34)CC2C)c1 (configuration not stated) | 0% |
| C=CCn1c(COc2ccccc2)nnc1SCC(=O)C(C)(C)C | 0% |
| FC(F)(F)c1cc(-c2ccccc2)nc(N2CCCCC2)n1 | 2% |
| CC(C)(CSc1nncn1N)NS(=O)(=O)c1ccc(Cl)cc1 | 0% |
| Cc1nnc2n(-c3ccc(Cl)cc3)c(=O)c3c4c(sc3n12)CN(C)CC4 | 3% |
| COc1ccccc1-c1nc2n(n1)C(c1ccc(Cl)cc1)C(C(N)=O)=C(C)N2 (configuration not stated) | 0% |
| O=C(NC1CCCCC1)C1CCCN1C(=O)NCc1ccccc1 (configuration not stated) | 4% |
| CCCCCCCCCCCCCCCC(O)C(N)CO (configuration not stated) | 0% |
| COCC(=O)Nc1sc2c(c1C(=O)OC)C(C(=O)OC)CC2 (configuration not stated) | 0% |
| c1nc(NCC2CCCO2)c2[nH]cnc2n1 (configuration not stated) | 0% |
| Cc1ccc(N2CCN(S(=O)(=O)N(C)C)CC2)c(C)c1 | 0% |
| CCn1c(C)nc2cc(C(=O)OC(C(F)(F)C(F)F)C(F)(F)C(F)F)ccc21 | 0% |
| COc1ccc(N(CC(=O)N2CCN(Cc3ccc4c(c3)OCO4)CC2)S(C)(=O)=O)cc1OC | 5% |
| COC(=O)c1ccc(-c2ccco2)n1Cc1nc(-c2ccc(OC)c(OC)c2)oc1C | 2% |
| COc1ccccc1Nc1nc2ccccc2[nH]1 | 0% |
| C=CCSc1nc(N)c(C(=O)Nc2ccccc2C)cc1C(N)=O | 0% |
